Data published in PubChem BioAssay (NCATS).
Results filed as inconclusive are left out. Unmarked numbers belong to inactive results. Active and inactive are the calls of the source. Calls come from the whole dose curve; as a rule, active = well fitted cell-killing curve with a large enough effect; inconclusive = small, poorly fitted or top-dose-only effect, or effect the other way; inactive = flat fitted curve, though single readings scatter. Numbered stars: 1 amine (or outer) side, 2 acyl side, 3 side chain; on linkers, the order of the positions; unused ones are H or OH. Bridge positions count the residues as written; N and C are the ends. Square brackets hold non-standard residues; d marks the D form. Peptide text beside a SMILES is read from it. I, II: the chains in the order shown. Actinocin(9to1) = Cc1c2oc3c(C)ccc(C(=O)[*:1])c3nc-2c(C(=O)[*:2])c(N)c1=O; NMeV = CN[C@H](C(=O)O)C(C)C; Sar = CNCC(=O)O

Assay: qHTS of pediatric cancer cell lines to identify multiple opportunities for drug repurposing: Confirmatory screen for control Hh wild type fibroblast cells (AID 1347121); note: nearly all actives have a fitted effect of over 70% in size;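 for activity, negative = cytotoxic: plate controls were DMSO for no effect and bortezomib for full effect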
Conditions: viability qHTS; series mostly up to 45.9 µM; activity, negative = cytotoxic: at the top concentration
Source text: Drug repurposing or repositioning has been offered as a strategy for drug development in oncology programs. This approach has special potential for childhood cancers and other rare or orphan diseases, where the expected return on new drug development has been a disincentive to pharmaceuticals.
In this project we exploit the poly-pharmacology of drugs to discover new indications via phenotypic screening of a panel of 19 well-characterized cell lines derived from solid tumors seen in children and adolescents. The goal is to identify approved drugs with previously unrecognized anticancer properties that has the potential to reveal new mechanisms and biological processes involved in carcinogenesis or drug resistance. We employed a titration-based paradigm (quantitative high-throughput screening or qHTS), where all compounds were tested at multiple concentrations for their effect on cell viability. Concentration-response curves (CRCs) were derived directly from the primary screen, and both potency and efficacy values were used to identify compounds with robust bioactivity profiles. We screened the NIH Chemical Genomics Center (NCGC) Pharmaceutical Collection (NPC) and Mechanism Interrogation Plate (MIPE) small molecule collections of approved and investigational compounds against these cell lines; and measured metabolically active cells after 48 hours of compound treatment as a proxy for cell viability.
Assay Submitter: Nathalia J. Martinez, National Center for Advancing Translational Sciences, National Institutes of Health, Rockville, MD, USA; email: natalia.martinez@nih.gov
[1] Shen, M et al. Quantitative high-throughput phenotypic screening of pediatric cancer cell lines identifies multiple opportunities for drug repurposing. Oncotarget 2017 Dec 19;9(4):4758-4772. PMID 29435139.
The cells were obtained from University of North Carolina (UNC), Pediatric Preclinical Testing Program (PPT), and Coriell Institute (CI).
qHTS cell viability assay:
Cells were assayed in growth media at a density of 500-1,000 cells/well. Five microliters of cells were dispensed into 1,536-well, white, solid-bottom, TC-treated plates (Greiner Bio One) using a multidrop dispenser and incubated at 37 degrees C, 5% CO2, under a humidified atmosphere for 5 hours. Twenty-three nanoliters of compounds and controls (neutral control DMSO or positive control bortezomib at final concentration of 2.3 µM) were subsequently transferred by Kalypsys pintool. For primary screens, the MIPE collection was tested at 11-point dilutions (final concentrations range from 0.78 nM to 46 µM) and the NPC collection at 8-point dilutions (final concentrations range from 0.59 nM to 46 µM). Compounds tested in follow-up screens were assayed at 11-point dilutions. Cells were incubated for 48 hours, followed by addition of 3 µL of CellTiter-Glo (Promega). After a 15 min incubation at room temperature, samples were analyzed for luminescence intensity using a ViewLux High-throughput CCD imager equipped with clear filters.
Potency is the fitted concentration of half-maximal effect.

SMILES	activity, negative = cytotoxic [%]	Potency
C[C@@H]1C[C@H]2[C@@H]3CCC4=CC(=O)C=C[C@]4(C)[C@@]3(F)[C@@H](O)C[C@]2(C)[C@H]1C(=O)CO	5.82	–
CC(=O)O[C@]1(C(C)=O)CC[C@H]2[C@@H]3C[C@H](C)C4=CC(=O)CC[C@]4(C)[C@H]3CC[C@@]21C	2.21	–
OC[C@H]1O[C@@H](n2cnc3c(=S)nc[nH]c32)[C@H](O)[C@@H]1O	-17.5	–
C[C@]12CCC(=O)C=C1CC[C@H]1[C@@H]3CC[C@](O)(C(=O)CO)[C@@]3(C)C[C@H](O)[C@@]12F	11.9	–
CCCC(=O)O[C@]1(C(=O)CO)CC[C@H]2[C@@H]3CCC4=CC(=O)CC[C@]4(C)[C@H]3[C@@H](O)C[C@@]21C	3	–
CC(=O)Oc1ccc(C(c2ccc(OC(C)=O)cc2)c2ccccn2)cc1	6.16	–
C[C@]12C=CC(=O)C=C1[C@@H](F)C[C@@H]1[C@@H]2[C@@H](O)C[C@@]2(C)[C@H]1CC[C@]2(O)C(=O)CO	1.41	–
COc1cc(C=C2CCC/C(=C\c3ccc(O)c(OC)c3)C2=O)ccc1O	-13.2	–
CC(=O)[C@H]1CC[C@H]2[C@@H]3C[C@H](C)C4=CC(=O)CC[C@]4(C)[C@H]3[C@@H](O)C[C@]12C	-0.633	–
CCC(C(=O)OCCN(CC)CC)c1ccccc1 (stereo unspecified)	-1.5	–
CC1(C)O[C@@H]2C[C@H]3[C@@H]4CCC5=CC(=O)CC[C@]5(C)[C@@]4(F)[C@@H](O)C[C@]3(C)[C@]2(C(=O)CCl)O1	5.37	–
NC(=O)CC[C@@H]1NC(=O)[C@H](Cc2ccccc2)NC(=O)[C@H](Cc2ccc(O)cc2)NC(=O)CCSSC[C@@H](C(=O)N2CCC[C@H]2C(=O)N[C@@H](CCCN=C(N)N)C(=O)NCC(N)=O)NC(=O)[C@H](CC(N)=O)NC1=O	-1.99	–
CC(C)(C(=O)c1cccnc1)c1cccnc1	6.68	–
C[n+]1c2cc(N)ccc2cc2ccc(N)cc21 (tested in a mixture with another compound)	–	7.37 µM (active)
CC(=O)OCC(=O)[C@@]1(OC(C)=O)[C@@H](C)C[C@H]2[C@@H]3C[C@H](F)C4=CC(=O)C=C[C@]4(C)[C@@]3(F)[C@@H](O)C[C@@]21C	19.9	–
C[C@]12C=CC(=O)C=C1CC[C@@H]1[C@@H]2[C@@H](O)C[C@@]2(C)[C@H]1CC[C@]2(O)C(=O)CO	6.79	–

SMILES	activity, negative = cytotoxic [%]	Potency
Cc1c2oc3c(C)ccc(C(=O)N[C@@H]4C(=O)N[C@H](C(C)C)C(=O)N5CCC[C@H]5C(=O)N(C)CC(=O)N(C)[C@@H](C(C)C)C(=O)O[C@@H]4C)c3nc-2c(C(=O)N[C@@H]2C(=O)N[C@H](C(C)C)C(=O)N3CCC[C@H]3C(=O)N(C)CC(=O)N(C)[C@@H](C(C)C)C(=O)O[C@@H]2C)c(N)c1=O (I: T[dV]P[Sar][NMeV] / II: T[dV]P[Sar][NMeV]; ester I:1-I:C, II:1-II:C; linker I:N-II:N via Actinocin(9to1))	-24	–
CC1(C)O[C@@H]2C[C@H]3[C@@H]4C[C@H](F)C5=CC(=O)CC[C@]5(C)[C@H]4[C@@H](O)C[C@]3(C)[C@]2(C(=O)CO)O1	15.3	–
C[C@H]1C[C@H]2[C@@H]3CCC4=CC(=O)C=C[C@]4(C)[C@@]3(Cl)[C@@H](O)C[C@]2(C)[C@@]1(O)C(=O)CO	3.78	–
CCCCC(=O)O[C@]1(C(=O)CO)CC[C@H]2[C@@H]3CCC4=CC(=O)CC[C@]4(C)[C@H]3[C@@H](O)C[C@@]21C	-10.2	–
CCCCC(CC)CN=C(N)NC(N)=NCCCCCCN=C(N)NC(N)=NCC(CC)CCCC (stereo unspecified)	–	2.93 µM (active)
COCc1c(C(C)C)nc(C(C)C)c(/C=C/[C@@H](O)C[C@@H](O)CC(=O)O)c1-c1ccc(F)cc1	-6.48	–
C=C1C[C@H]2[C@@H]3C=C(C)C4=CC(=O)CC[C@]4(C)[C@H]3CC[C@]2(C)[C@@]1(OC(C)=O)C(C)=O	-9.71	–
CN(C)/N=N/c1nc[nH]c1C(N)=O	11.6	–
CCCCCCC[N+](CC)(CC)CCCCc1ccc(Cl)cc1	–	9.27 µM (active)
O=C(CCCN1CCC(O)(c2ccc(Br)cc2)CC1)c1ccc(F)cc1	-3.05	–
Oc1ccc(O)cc1	16.5	–
CN(C)C(=S)SC(=S)N(C)C	19.2	–
NC(CO)(CO)CO	3.48	–
CC(=O)OCC(=O)[C@@]1(O)CC[C@H]2[C@@H]3CCC4=CC(=O)C=C[C@]4(C)[C@H]3[C@@H](O)C[C@@]21C	4.93	–
CC(=O)Oc1ccc2c(c1)CC[C@@H]1[C@@H]2CC[C@]2(C)[C@@H](O)CC[C@@H]12	-5.46	–
